# From the supplement of paper PMC12067093, “Discovery and optimisation of a covalent ligand for TRIM25 and its application to targeted protein ubiquitination” (Chemical Science, 2025)
# About 21,000 targets were measured; listed, in parts, are those with the largest changes and a random draw of the rest.
# Compound: Cc1cc(ccc1-c1ccccc1)C(=O)N1CCCN(CC1)C(=O)CCl [compound 10]
# Test: probe-labelled cysteine peptide fold change vs DMSO (competition) (log2 fold change); higher = less target engagement (more negative = stronger competition)
# Conditions: THP-1, incubation time: 4 h
# 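Further: competitive profiling in live THP-1 cells: cysteine peptides tagged with an iodoacetamide desthiobiotin (IA-DTB) probe, intensity after compound treatment relative to DMSO-treated cells.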
# UniProt Q86YQ8, sequence (Q86YQ8 whole entry, looked up): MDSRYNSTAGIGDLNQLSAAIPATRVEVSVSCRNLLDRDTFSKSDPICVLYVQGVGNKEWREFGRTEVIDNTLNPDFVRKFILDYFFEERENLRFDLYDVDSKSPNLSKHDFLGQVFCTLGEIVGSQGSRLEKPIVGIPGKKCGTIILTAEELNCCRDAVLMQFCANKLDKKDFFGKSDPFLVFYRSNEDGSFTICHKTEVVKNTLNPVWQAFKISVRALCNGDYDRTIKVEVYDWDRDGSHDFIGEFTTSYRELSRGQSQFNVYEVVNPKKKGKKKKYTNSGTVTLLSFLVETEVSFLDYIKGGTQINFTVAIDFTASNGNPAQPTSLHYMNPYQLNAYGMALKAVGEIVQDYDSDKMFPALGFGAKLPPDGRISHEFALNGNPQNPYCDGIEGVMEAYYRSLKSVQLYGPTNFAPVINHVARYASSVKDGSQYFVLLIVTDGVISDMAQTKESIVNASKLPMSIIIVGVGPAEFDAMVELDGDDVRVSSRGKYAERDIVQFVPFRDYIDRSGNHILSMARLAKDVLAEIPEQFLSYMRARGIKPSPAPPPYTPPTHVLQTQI
# UniProt Q96BR5, sequence (Q96BR5 whole entry, looked up): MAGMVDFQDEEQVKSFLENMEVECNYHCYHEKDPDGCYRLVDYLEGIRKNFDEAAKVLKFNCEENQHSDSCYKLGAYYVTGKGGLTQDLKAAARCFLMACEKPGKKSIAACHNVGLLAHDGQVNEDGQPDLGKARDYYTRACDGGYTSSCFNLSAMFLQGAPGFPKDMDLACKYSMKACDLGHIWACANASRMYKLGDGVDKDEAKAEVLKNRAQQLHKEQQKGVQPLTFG
# UniProt Q7Z408, sequence (Q7Z408 whole entry): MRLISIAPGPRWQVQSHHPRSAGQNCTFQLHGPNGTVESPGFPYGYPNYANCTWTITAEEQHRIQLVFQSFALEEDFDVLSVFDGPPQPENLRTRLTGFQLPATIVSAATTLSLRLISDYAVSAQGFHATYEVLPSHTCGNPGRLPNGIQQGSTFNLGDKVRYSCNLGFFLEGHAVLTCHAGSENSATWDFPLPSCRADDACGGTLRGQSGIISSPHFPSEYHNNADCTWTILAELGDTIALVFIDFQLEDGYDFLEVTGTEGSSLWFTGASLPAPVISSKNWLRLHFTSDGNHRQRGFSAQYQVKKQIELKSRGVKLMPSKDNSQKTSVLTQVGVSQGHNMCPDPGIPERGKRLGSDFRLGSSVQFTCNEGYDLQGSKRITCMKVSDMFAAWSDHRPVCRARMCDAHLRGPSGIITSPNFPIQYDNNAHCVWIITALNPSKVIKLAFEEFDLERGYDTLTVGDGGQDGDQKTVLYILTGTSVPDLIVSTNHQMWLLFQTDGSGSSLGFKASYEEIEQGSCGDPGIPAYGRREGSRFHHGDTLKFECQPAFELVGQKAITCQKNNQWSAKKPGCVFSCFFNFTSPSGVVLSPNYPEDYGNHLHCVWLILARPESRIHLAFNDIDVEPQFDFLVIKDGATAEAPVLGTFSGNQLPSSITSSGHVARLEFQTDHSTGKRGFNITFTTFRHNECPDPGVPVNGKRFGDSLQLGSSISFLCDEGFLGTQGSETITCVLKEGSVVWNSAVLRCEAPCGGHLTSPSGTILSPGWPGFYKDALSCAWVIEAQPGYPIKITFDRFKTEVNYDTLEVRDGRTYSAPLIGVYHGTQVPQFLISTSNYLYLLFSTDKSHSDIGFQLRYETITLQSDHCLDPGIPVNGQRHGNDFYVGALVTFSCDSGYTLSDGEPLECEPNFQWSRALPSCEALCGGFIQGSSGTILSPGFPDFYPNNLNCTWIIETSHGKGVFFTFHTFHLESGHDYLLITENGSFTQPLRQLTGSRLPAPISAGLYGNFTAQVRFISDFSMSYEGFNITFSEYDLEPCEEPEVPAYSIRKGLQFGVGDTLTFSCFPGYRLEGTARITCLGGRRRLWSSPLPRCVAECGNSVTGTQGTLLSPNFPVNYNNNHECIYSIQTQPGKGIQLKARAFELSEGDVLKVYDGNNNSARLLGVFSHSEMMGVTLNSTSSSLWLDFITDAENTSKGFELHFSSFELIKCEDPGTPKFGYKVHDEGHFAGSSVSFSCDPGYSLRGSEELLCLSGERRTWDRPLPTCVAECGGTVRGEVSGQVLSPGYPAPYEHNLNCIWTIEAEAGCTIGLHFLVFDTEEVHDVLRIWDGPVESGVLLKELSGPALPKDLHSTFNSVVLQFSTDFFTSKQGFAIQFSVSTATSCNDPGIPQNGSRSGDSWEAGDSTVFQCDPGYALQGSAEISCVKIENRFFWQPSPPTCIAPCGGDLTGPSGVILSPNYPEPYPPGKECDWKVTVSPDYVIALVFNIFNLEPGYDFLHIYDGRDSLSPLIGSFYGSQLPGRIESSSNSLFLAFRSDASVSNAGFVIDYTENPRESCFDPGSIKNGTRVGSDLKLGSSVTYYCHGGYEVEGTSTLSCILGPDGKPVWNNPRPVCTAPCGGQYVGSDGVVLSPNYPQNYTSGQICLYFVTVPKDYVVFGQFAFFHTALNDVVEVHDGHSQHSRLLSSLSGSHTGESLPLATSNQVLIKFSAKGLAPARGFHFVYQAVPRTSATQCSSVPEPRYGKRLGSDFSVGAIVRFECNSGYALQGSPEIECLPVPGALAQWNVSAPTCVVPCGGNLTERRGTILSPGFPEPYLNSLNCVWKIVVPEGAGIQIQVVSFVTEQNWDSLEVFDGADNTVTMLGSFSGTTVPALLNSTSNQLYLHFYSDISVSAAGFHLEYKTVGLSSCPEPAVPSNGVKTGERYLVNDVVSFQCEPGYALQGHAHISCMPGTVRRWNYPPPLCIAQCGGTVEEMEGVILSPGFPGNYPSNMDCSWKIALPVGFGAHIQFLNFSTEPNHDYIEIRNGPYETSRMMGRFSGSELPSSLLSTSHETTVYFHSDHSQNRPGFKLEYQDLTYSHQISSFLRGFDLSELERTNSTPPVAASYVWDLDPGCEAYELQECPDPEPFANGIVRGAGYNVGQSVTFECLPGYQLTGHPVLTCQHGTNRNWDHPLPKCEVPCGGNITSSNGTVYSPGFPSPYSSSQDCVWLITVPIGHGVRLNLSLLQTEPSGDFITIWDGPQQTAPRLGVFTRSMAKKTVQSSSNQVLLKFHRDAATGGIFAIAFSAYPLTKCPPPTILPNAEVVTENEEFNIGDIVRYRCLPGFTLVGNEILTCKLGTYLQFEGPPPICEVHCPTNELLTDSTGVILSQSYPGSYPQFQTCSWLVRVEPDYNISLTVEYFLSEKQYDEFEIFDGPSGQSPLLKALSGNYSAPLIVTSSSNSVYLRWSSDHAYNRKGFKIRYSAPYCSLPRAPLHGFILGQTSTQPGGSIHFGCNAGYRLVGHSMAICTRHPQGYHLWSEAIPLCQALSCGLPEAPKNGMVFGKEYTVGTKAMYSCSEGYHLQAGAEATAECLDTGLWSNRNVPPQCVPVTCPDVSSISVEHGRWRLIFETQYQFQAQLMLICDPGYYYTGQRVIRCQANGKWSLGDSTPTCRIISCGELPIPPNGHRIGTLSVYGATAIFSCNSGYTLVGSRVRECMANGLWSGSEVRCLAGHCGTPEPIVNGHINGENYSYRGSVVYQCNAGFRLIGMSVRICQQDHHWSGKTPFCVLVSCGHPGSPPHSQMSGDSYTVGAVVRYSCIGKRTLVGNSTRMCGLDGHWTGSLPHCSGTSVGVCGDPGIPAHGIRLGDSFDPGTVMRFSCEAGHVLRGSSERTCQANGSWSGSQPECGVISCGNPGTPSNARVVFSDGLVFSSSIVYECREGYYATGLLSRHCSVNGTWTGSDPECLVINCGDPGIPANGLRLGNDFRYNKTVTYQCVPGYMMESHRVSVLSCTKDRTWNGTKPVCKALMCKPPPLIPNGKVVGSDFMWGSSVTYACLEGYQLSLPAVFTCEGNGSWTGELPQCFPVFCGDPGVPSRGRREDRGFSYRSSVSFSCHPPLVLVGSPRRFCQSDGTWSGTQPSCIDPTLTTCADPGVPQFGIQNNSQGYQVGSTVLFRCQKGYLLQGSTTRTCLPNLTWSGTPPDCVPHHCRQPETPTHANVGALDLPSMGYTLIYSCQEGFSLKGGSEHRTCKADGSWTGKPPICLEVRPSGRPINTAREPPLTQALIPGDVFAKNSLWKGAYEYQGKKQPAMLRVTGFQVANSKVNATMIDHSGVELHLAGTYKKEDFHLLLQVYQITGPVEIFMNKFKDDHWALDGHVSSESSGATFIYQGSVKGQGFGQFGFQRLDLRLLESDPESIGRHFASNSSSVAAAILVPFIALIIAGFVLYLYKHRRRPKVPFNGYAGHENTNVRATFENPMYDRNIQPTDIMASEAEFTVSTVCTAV
# UniProt Q9NVP1, sequence (Q9NVP1 whole entry, looked up): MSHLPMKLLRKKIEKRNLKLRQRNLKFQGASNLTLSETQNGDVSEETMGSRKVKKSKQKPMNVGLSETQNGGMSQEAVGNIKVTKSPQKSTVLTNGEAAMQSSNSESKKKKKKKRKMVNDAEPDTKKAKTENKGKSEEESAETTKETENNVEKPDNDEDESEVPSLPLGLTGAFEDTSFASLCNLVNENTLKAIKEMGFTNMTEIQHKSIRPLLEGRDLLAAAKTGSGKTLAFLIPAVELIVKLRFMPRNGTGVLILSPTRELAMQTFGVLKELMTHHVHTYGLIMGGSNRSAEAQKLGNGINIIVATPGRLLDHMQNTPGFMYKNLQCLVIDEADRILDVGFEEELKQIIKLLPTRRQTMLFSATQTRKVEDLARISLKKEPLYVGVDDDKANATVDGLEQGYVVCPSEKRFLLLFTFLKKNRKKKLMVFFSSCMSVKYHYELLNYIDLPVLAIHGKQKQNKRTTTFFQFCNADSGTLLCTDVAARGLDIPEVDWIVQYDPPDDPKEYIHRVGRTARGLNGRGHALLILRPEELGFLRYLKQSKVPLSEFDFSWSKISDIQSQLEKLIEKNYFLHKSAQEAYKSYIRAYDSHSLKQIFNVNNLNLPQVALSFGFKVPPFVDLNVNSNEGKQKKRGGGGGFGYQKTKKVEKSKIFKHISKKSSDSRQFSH
target,measurement,setting,value
CPSF1_Q10570_1102_IELQEWEHVTCMK (UniProt Q10570),probe-labelled cysteine peptide fold change,10 µM,0.0314
same,probe-labelled cysteine peptide fold change,50 µM,-0.201
CSMD2_Q7Z408-3_2_CDAHLR (UniProt Q7Z408),probe-labelled cysteine peptide fold change,10 µM,0.077
same,probe-labelled cysteine peptide fold change,50 µM,-2.14
DBR1_Q9UK59_347_VPCNFSVTAACYDPSKPQTQMQLIHR (UniProt Q9UK59),probe-labelled cysteine peptide fold change,10 µM,-0.109
same,probe-labelled cysteine peptide fold change,50 µM,-0.299
CORO1A_P31146_332_GLEVNKCEIAR (UniProt P31146),probe-labelled cysteine peptide fold change,10 µM,-0.447
same,probe-labelled cysteine peptide fold change,50 µM,-1.1
DGLUCY_Q7Z3D6_265_APPGCLTPER (UniProt Q7Z3D6),probe-labelled cysteine peptide fold change,10 µM,-0.239
same,probe-labelled cysteine peptide fold change,50 µM,-0.427
DCAF13_Q9NV06_215_FNPIETFLLGSCASDR (UniProt Q9NV06),probe-labelled cysteine peptide fold change,10 µM,0.105
same,probe-labelled cysteine peptide fold change,50 µM,-0.0461
DMXL2_Q8TDJ6_1897_VGCPVLALEVLSK (UniProt Q8TDJ6),probe-labelled cysteine peptide fold change,10 µM,0.0214
same,probe-labelled cysteine peptide fold change,50 µM,-0.0631
DDX46_Q7L014_646_ASYPCMSLHGGIDQYDR (UniProt Q7L014),probe-labelled cysteine peptide fold change,10 µM,-0.0173
same,probe-labelled cysteine peptide fold change,50 µM,0.231
COA7_Q96BR5_187_ACDLGHIWACANASR (UniProt Q96BR5),probe-labelled cysteine peptide fold change,10 µM,0.0578
same,probe-labelled cysteine peptide fold change,50 µM,0.0556
DENND3_A2RUS2_499_LTDTAGCR (UniProt A2RUS2),probe-labelled cysteine peptide fold change,10 µM,-0.198
same,probe-labelled cysteine peptide fold change,50 µM,-0.918
CPNE8_Q86YQ8_196_SNEDGSFTICHK (UniProt Q86YQ8),probe-labelled cysteine peptide fold change,10 µM,0.205
same,probe-labelled cysteine peptide fold change,50 µM,0.413
DENND3_A2RUS2_1094_DTSTSFLAFQLLPEEEQLWAACAGR (UniProt A2RUS2),probe-labelled cysteine peptide fold change,10 µM,1.07
same,probe-labelled cysteine peptide fold change,50 µM,1.16
DCAF6_Q58WW2_513_GIGSHCK (UniProt Q58WW2),probe-labelled cysteine peptide fold change,10 µM,-0.205
same,probe-labelled cysteine peptide fold change,50 µM,-0.361
DDX18_Q9NVP1_407_ANATVDGLEQGYVVCPSEK (UniProt Q9NVP1),probe-labelled cysteine peptide fold change,10 µM,-0.401
same,probe-labelled cysteine peptide fold change,50 µM,0.698
